Values without a mark were called inactive. The rule behind the calls is not given here.
Experiment: fluorescence polarization artefacts, biochemical, 57K campaign, artefact control, dose response (AID 1342)
Conditions: PKD fluorescence polarization interference counter-screen

C/C(=N\Nc1ncc(Cl)cc1Cl)c1ccccn1
IC50: 16.7 µM
